In ChEMBL document CHEMBL2218924, “A broad activity screen in support of a chemogenomic map for kinase signalling research and drug discovery” (Biochem J, 2013) one finds residual activity data, which are given here for 13 compounds.

The target of test [1] is Focal adhesion kinase 1 (Homo sapiens) (UniProt Q05397). Particulars: at 10 µM.
For test [2], the target named is Fibroblast growth factor receptor 1 (Homo sapiens) (UniProt P11362). Particulars: at 1 µM.
The target is the same in test [3]. Particulars: at 10 µM.
The target in test [4] is Fibroblast growth factor receptor 2 (Homo sapiens) (UniProt P21802). Particulars: at 1 µM.
Fibroblast growth factor receptor 2 (Homo sapiens), sequence (P21802 22-821 limits assumed): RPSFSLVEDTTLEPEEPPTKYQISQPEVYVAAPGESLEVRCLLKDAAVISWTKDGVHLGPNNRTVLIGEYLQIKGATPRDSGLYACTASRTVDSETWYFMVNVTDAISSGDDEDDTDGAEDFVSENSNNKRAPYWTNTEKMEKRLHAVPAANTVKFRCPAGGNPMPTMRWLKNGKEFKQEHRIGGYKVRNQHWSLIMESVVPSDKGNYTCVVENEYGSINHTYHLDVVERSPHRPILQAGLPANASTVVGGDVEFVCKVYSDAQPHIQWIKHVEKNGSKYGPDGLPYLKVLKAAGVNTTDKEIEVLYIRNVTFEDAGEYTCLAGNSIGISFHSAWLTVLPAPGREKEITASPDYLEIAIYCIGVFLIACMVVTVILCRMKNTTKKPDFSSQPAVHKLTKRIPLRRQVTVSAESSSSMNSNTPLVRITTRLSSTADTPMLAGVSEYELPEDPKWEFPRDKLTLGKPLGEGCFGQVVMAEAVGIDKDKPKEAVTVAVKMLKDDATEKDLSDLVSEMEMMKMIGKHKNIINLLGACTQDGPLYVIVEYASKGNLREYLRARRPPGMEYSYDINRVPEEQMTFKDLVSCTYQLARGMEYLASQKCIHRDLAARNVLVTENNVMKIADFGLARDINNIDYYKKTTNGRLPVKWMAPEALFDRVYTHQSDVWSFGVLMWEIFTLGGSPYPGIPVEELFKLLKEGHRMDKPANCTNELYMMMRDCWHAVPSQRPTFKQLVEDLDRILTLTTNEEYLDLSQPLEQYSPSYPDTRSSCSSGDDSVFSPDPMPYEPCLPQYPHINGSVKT
Test [5] has the same target. Particulars: at 10 µM.
Test [6] concerns the target Fibroblast growth factor receptor 3 (Homo sapiens) (UniProt P22607). Particulars: at 1 µM.
Test [7] shares this target. Particulars: at 10 µM.
The target in test [8] is Fibroblast growth factor receptor 4 (Homo sapiens) (UniProt P22455). Particulars: at 10 µM.
In test [9] the target is Tyrosine-protein kinase Fer (Homo sapiens) (UniProt P16591). Particulars: at 1 µM.
Test [10] shares this target. Particulars: at 10 µM.
Test [11] concerns the target Tyrosine-protein kinase Fes/Fps (Homo sapiens) (UniProt P07332). Particulars: at 1 µM.
The target is the same in test [12]. Particulars: at 10 µM.
The target of test [13] is Tyrosine-protein kinase Fgr (Homo sapiens) (UniProt P09769). Particulars: at 1 µM.
Test [14] shares this target. Particulars: at 10 µM.
Test [15] has as its target Vascular endothelial growth factor receptor 1 (Homo sapiens) (UniProt P17948). Particulars: at 1 µM.
Test [16] has the same target. Particulars: at 10 µM.
Test [17] concerns the target Receptor-type tyrosine-protein kinase FLT3 (Homo sapiens) (UniProt P36888). Particulars: at 1 µM.
Test [18] has the same target. Particulars: at 10 µM.
The target in test [19] is Vascular endothelial growth factor receptor 3 (Homo sapiens) (UniProt P35916). Particulars: at 1 µM.
The target of test [20] is Fibroblast growth factor receptor 4 (Homo sapiens) (UniProt P22455). Particulars: at 1 µM.

Each structure is given as a SMILES string.

Tyrosine-protein kinase Fes/Fps (Homo sapiens), sequence (P07332 whole entry): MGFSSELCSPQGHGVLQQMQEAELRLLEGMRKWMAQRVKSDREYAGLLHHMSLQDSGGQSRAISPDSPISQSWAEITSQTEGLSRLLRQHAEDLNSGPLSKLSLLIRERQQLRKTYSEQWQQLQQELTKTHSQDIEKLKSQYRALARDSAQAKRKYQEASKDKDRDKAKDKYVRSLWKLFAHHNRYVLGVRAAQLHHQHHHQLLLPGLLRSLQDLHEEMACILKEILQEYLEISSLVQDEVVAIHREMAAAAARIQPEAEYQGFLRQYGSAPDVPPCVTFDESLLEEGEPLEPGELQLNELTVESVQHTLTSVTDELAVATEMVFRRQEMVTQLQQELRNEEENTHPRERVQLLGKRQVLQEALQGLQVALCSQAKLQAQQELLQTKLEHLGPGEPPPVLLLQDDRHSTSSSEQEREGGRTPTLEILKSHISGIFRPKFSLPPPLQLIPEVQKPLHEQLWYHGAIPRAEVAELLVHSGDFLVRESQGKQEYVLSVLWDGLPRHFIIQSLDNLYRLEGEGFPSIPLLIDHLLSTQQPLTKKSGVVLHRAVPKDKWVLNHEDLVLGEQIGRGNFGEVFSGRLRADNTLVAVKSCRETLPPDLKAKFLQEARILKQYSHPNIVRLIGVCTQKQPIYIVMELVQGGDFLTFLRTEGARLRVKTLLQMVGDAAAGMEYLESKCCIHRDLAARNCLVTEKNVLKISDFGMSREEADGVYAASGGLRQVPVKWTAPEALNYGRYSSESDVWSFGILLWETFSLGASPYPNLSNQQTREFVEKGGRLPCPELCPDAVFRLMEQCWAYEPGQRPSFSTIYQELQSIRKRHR
Focal adhesion kinase 1 (Homo sapiens), sequence (Q05397 2-1052 limits assumed): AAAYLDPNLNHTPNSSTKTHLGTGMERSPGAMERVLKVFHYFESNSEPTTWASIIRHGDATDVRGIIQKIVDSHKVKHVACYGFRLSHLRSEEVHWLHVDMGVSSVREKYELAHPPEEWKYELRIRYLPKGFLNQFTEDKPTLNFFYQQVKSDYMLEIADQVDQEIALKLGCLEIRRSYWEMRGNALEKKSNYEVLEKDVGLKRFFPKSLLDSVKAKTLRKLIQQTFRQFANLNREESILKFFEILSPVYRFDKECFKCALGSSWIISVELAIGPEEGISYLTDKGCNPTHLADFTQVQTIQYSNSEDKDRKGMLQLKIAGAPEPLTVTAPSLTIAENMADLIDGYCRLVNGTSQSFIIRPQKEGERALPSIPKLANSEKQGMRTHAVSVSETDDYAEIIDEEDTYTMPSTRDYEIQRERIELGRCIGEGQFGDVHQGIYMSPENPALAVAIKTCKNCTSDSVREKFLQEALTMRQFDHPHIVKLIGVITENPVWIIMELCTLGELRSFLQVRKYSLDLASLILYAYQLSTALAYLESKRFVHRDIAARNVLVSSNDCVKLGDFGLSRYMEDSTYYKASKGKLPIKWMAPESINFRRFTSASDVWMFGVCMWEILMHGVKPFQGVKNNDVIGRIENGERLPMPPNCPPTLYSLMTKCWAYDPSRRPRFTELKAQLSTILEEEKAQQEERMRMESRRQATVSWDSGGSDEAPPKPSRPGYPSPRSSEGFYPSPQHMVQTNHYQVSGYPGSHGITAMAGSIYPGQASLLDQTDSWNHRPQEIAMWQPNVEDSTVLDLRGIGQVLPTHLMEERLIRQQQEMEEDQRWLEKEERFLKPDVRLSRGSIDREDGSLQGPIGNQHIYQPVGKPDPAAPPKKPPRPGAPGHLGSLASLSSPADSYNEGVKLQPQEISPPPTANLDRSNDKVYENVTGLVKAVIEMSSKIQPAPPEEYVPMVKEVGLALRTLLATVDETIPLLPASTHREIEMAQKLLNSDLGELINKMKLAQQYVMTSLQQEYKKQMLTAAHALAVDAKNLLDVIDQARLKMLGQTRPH
Receptor-type tyrosine-protein kinase FLT3 (Homo sapiens), sequence (P36888 whole entry): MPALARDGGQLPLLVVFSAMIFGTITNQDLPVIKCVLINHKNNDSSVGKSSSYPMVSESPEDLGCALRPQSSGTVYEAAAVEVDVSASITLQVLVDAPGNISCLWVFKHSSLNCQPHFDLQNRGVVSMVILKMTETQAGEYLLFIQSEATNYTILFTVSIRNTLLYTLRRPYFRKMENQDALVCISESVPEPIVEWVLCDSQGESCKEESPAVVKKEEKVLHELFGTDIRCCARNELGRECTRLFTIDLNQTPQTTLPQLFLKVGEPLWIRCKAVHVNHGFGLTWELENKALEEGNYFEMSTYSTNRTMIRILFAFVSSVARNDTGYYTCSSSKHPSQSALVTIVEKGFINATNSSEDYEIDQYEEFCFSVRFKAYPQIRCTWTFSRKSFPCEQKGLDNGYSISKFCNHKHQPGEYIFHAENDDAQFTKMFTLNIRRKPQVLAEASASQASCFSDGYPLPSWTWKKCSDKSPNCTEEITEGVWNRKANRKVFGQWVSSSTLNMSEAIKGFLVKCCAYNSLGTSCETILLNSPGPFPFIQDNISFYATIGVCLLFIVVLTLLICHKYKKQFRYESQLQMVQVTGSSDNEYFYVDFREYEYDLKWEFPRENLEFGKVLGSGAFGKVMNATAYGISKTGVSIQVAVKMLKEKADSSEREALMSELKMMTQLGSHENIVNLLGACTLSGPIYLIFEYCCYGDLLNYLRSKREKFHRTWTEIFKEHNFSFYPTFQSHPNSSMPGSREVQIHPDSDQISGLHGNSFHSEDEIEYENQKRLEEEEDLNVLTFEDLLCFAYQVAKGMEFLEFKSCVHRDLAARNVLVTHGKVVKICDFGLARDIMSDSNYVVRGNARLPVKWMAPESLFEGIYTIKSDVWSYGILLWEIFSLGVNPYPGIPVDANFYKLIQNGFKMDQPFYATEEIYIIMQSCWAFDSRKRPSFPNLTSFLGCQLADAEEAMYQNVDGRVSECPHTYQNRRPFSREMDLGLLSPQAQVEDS
Vascular endothelial growth factor receptor 1 (Homo sapiens), sequence (P17948 whole entry): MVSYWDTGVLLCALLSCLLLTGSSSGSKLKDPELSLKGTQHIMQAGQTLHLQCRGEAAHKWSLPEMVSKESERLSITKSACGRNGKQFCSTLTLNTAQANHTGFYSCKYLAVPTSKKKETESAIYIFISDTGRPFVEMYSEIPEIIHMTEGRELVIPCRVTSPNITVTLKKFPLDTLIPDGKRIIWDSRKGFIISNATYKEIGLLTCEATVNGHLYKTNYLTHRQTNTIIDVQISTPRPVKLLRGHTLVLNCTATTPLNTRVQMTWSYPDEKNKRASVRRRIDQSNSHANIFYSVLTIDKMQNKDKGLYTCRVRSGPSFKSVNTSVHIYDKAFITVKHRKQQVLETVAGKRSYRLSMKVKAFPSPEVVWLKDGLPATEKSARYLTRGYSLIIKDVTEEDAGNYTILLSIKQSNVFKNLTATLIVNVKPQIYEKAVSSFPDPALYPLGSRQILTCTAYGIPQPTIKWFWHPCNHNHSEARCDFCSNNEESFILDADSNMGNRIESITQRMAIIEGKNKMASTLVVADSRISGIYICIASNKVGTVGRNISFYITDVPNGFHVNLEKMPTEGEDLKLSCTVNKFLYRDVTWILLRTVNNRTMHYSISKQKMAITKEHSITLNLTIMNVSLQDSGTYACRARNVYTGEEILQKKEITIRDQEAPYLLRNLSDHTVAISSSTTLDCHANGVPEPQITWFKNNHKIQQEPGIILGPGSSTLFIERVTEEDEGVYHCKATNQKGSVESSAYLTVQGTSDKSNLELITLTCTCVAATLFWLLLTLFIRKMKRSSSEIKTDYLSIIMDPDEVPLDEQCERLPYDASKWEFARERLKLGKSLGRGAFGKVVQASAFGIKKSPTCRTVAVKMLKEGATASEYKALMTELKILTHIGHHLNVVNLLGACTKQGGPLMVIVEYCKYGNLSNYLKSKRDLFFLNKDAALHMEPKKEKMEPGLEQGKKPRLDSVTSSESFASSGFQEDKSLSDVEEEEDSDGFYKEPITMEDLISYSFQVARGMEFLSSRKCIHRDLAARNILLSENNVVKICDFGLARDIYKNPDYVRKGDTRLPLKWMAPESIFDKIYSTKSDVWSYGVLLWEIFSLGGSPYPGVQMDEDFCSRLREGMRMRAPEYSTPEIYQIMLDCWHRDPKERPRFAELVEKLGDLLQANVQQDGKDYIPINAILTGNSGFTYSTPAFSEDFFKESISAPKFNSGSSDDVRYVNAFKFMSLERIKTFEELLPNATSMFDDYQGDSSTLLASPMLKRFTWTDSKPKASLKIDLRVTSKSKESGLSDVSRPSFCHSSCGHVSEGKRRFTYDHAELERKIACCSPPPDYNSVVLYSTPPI

Turning to `COc1cc2nccc(Oc3ccc(NC(=S)NC(=O)c4ccccc4C)cc3)c2cc1OC`, the residual activity in test [1] was found to be 66%; in [2], 49%; in test [3], 8%; in [4], 84%; in [5], 40%; in test [6], 90%. In addition, the residual activity in test [7] amounted to 58%; in test [8], 78%; in test [9] it was 70%; in test [10] it was 34%; in [11] it was 79%; in test [12], 36%. The residual activity in [13] stood at 14%; in test [14], 3%; in test [15], 5%; in test [16] it was 0%; in [17], 75%; in test [18], 31%. Also, the residual activity in test [19] is 1%.
As for `O=C1NC(=O)C(c2c[nH]c3ccccc23)=C1c1c[nH]c2ccccc12`, the residual activity was 44% in test [1]; 9% in [2]; 1% in test [3]; 37% in [4]; 9% in test [5]; 27% in test [6]. The residual activity worked out at 4% in test [7]; 71% in [8]; 52% in test [10]; 48% in test [12]; 98% in [13]; 60% in test [14]. Besides, the residual activity in test [15] came to 4%; in test [16], 1%; in test [17] it was 19%; in test [18], 1%; in test [19] it was 2%.
Regarding `CC(C)(C)n1nc(Cc2cccc3ccccc23)c2c(N)ncnc21`, the residual activity in test [1] was determined as 81%; in test [2], 28%; in [3], 2%; in test [4] it was 62%; in test [5], 18%; in test [20], 115%. The residual activity came out at 72% in [8]; 104% in [9]; 39% in test [10]; 95% in [11]; 27% in test [12]; 35% in test [13]. The residual activity in test [14] worked out at 4%; in [15], 62%; in test [16], 14%; in test [17], 102%; in [18] it was 75%; in test [19], 42%.
As to `NC(=O)Nc1sc(-c2ccc(F)cc2)cc1C(N)=O`, the residual activity in test [1] came to 9%; in test [2] it was 29%; in [3], 5%; in test [4], 50%; in test [5], 10%; in [6] it was 81%. Besides, the residual activity stood at 15% in [7]; 106% in test [20]; 91% in test [8]; 83% in [9]; 50% in [10]; 78% in test [11]. Further, the residual activity in test [12] is 24%; in [13], 28%; in test [14], 4%; in test [15] it was 17%; in test [16] it was 2%; in test [17], 22%. The residual activity in test [18] is 3%; in test [19], 4%.
As for `O=C1C(Cl)=C(N2C(=O)CCC2=O)C(=O)c2ccccc21`, the residual activity in test [1] was found to be 90%; in [2] it was 118%; in [3] it was 94%; in test [4] it was 100%; in test [5] it was 89%; in test [20] it was 98%. The residual activity in [8] was 91%; in test [9], 87%; in test [10], 91%; in test [11] it was 83%; in test [12], 97%; in test [13], 94%. The residual activity in [14] stood at 96%; in [15], 96%; in [16], 84%; in test [17], 90%; in test [18], 87%; in [19] it was 91%.
Regarding `Cn1c2ccccc2c2c3c(c4c5ccccc5n(CCC#N)c4c21)CNC3=O`, the residual activity in test [1] was 17%; in test [2], 7%; in [3], 6%; in test [4] it was 53%; in test [5] it was 46%; in test [20], 111%. Also, the residual activity was determined as 4% in test [9]; 4% in [10]; 41% in test [13]; 47% in [14]; 4% in test [15]; 4% in test [16]. Besides, the residual activity in [17] is 0%; in test [18], 0%; in [19], 2%.
Regarding `O=S(=O)(NCCNC/C=C/c1ccc(Br)cc1)c1cccc2cnccc12`, the residual activity in test [1] is 30%; in test [3] it was 35%; in test [7] it was 80%; in test [10], 71%; in [11], 75%; in test [12], 27%. Also, the residual activity was 59% in [14], 35% in test [16], 46% in test [18] and 81% in test [19].
As for `O=c1cc(N2CCOCC2)oc2c1ccc1ccccc12`, the residual activity turned out to be 92% in test [1]; 109% in test [2]; 71% in [3]; 111% in test [4]; 101% in test [5]; 96% in test [10]. Besides, the residual activity in test [12] was found to be 98%; in [13], 107%; in test [14], 94%; in test [15], 98%; in test [16], 95%; in test [17] it was 101%. For the same compound, the residual activity was found to be 97% in test [18] and 94% in [19].
For the compound `O=C1NC(=O)c2c1c1c3ccccc3[nH]c1n1cncc21`, the residual activity amounted to 25% in [1]; 41% in test [2]; 9% in [3]; 72% in [4]; 32% in [5]; 76% in test [6]. Further, the residual activity in [7] came out at 41%; in [20], 102%; in test [8], 80%; in test [11], 79%; in [12], 56%; in test [13] it was 75%. Further, the residual activity is 45% in test [14]; 16% in [15]; 3% in test [16]; 18% in test [17]; 5% in test [18]; 0% in [19].
For the compound `O=C(c1ccccc1)c1ccc(N2CCOCC2)cc1O`, the residual activity in test [1] is 85%; in test [2], 98%; in test [3] it was 73%; in [20], 116%; in [8], 95%; in test [9], 125%. In addition, the residual activity is 97% in [10]; 116% in test [11]; 93% in [12]; 100% in test [15]; 93% in [16]; 83% in test [17]. The residual activity is 53% in test [18] and 87% in test [19].
`c1ccc(-c2cnc(Nc3ccc(OCCN4CCCC4)cc3)s2)cc1`: the residual activity in test [1] worked out at 46%; in [2], 59%; in [3], 8%; in test [4], 80%; in test [5], 28%; in test [9], 111%. In addition, the residual activity in test [11] came to 123%; in [12], 59%; in test [13], 63%; in [14], 11%; in test [15], 4%; in [16], 0%. The residual activity turned out to be 4% in [17], 0% in [18] and 2% in test [19].
On to `Oc1cccc(-c2nc(N3CCOCC3)c3oc4ncccc4c3n2)c1`, for which the residual activity in test [1] stood at 50%; in [2] it was 97%; in [3] it was 78%; in test [4] it was 122%; in test [5], 123%; in test [8], 99%. In addition, the residual activity in test [9] was 119%; in [10], 99%; in test [11], 137%; in test [13], 118%; in test [14] it was 97%; in test [15], 91%. Besides, the values for the residual activity in test [16], in [17] and in test [18] were 80%, 89% and 72%, respectively.
For `O=C1NC(=O)C(c2cn(CCCn3ccnc3)c3ccccc23)=C1Nc1ccccc1`, the residual activity in test [1] stood at 71%; in test [2] it was 77%; in [3] it was 17%; in [4], 113%; in test [5] it was 57%; in test [9] it was 102%. The residual activity in test [10] was 52%; in [14], 59%; in [15], 51%; in [16], 11%; in test [17] it was 14%; in test [18], 0%. Moreover, in [19], the residual activity was found to be 58%.

The residual activity is the signal under treatment as a percentage of the control signal.
